# Laboratory results taken from PMC7862700, “An all-to-all approach to the identification of sequence-specific readers for epigenetic DNA modifications on cytosine”.
# Columns and labels:
# Test in all cases: DAPPL (digital affinity profiling via proximity ligation, sequencing); 10 mM Tris-HCl pH 7.5, 50 mM NaCl, 1 mM DTT, 4% glycerol, room temperature, 30 min; GST-TFs on glutathione beads, 16-mer random dsDNA library, 0.1% formaldehyde crosslink after washing; high values mean tight binding
# [1] = biological target: T1, FLI1 (Homo sapiens, UniProt Q01543 1-452); details: protein: recombinant; tags: N-terminal GST; dsDNA, one strand shown
# T1 sequence: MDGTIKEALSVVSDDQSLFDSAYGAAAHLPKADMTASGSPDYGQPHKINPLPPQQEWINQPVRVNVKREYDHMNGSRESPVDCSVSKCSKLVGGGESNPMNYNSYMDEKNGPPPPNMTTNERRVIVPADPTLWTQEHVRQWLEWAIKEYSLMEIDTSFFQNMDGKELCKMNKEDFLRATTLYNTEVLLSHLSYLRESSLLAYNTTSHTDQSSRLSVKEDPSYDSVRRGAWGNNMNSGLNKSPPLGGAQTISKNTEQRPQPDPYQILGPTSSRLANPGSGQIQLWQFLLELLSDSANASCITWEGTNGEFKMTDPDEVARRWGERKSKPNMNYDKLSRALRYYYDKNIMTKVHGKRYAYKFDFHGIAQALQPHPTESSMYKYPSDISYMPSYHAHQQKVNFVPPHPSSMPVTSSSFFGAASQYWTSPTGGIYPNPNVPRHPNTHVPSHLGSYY
# How it was run: (§1)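 After expression in yeast as GST fusions, human transcription factors were bound to glutathione beads, DNA-barcoded and mixed with a tag-only sample. The pools were incubated with 200 nmole of a 16-mer random double-stranded DNA library in Tris/NaCl/DTT/glycerol buffer (30 min, room temperature), washed and crosslinked with 0.1% formaldehyde. Proximity ligation with BsaI/T4 ligase ran for 1 h at 37 °C, before PCR amplification and sequencing on an Illumina NextSeq500. Binding signal is a hexamer's read frequency for a factor divided by its frequency for the tag-only sample.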
# [2] = biological target: T2, ELK1 (Homo sapiens, UniProt P19419 1-428); details: protein: recombinant; tags: N-terminal GST; dsDNA, one strand shown
# T2 sequence: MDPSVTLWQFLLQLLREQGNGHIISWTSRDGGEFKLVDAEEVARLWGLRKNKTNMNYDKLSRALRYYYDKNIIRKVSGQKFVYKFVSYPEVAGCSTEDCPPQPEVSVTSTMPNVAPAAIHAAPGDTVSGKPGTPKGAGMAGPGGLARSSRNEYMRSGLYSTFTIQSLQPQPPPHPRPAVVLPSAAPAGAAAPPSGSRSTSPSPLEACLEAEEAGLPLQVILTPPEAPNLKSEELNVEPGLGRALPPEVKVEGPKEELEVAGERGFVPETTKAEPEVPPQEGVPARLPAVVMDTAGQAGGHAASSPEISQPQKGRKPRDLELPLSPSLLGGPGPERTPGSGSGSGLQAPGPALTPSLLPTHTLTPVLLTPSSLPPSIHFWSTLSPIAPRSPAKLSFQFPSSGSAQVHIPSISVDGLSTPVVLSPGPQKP
# How it was run: as §1
# [3] = biological target: T3, GABPA (Homo sapiens, UniProt Q06546 1-454); details: protein: recombinant; tags: N-terminal GST; dsDNA, one strand shown
# T3 sequence: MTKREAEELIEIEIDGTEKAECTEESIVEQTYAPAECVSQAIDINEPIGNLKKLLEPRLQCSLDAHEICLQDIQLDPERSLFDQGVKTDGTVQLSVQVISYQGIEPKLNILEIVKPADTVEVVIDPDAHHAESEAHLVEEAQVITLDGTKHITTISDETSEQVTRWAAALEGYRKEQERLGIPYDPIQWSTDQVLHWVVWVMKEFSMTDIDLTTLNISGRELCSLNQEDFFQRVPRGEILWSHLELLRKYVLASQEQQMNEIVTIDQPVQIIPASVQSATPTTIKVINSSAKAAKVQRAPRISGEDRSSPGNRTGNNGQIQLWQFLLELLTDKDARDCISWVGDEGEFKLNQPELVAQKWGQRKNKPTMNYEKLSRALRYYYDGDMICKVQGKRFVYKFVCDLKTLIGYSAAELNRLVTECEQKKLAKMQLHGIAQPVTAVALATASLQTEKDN
# How it was run: as §1
# [4] = biological target: T4, ERG (Homo sapiens, UniProt P11308 1-479); details: protein: recombinant; tags: N-terminal GST; dsDNA, one strand shown
# T4 sequence: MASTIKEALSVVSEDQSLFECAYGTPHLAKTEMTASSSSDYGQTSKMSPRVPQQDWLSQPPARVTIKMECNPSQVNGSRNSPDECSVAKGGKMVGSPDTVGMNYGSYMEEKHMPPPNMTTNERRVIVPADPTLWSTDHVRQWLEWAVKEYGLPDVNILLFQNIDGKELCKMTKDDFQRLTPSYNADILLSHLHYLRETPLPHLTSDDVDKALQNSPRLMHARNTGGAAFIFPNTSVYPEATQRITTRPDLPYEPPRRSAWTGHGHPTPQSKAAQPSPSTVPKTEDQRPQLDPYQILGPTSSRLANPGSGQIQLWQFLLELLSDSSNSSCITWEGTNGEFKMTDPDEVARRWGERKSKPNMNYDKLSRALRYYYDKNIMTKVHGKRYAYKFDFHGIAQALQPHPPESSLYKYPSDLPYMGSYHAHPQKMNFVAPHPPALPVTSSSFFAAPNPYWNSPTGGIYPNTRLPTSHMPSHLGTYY
# How it was run: as §1
# [5] = biological target: ELF1 (Homo sapiens, UniProt P32519 1-619); details: protein: recombinant; tags: N-terminal GST; dsDNA, one strand shown
# How it was run: as §1
# [6] = biological target: T5, EHF (Homo sapiens, UniProt Q9NZC4 1-300); details: protein: recombinant; tags: N-terminal GST; dsDNA, one strand shown
# T5 sequence: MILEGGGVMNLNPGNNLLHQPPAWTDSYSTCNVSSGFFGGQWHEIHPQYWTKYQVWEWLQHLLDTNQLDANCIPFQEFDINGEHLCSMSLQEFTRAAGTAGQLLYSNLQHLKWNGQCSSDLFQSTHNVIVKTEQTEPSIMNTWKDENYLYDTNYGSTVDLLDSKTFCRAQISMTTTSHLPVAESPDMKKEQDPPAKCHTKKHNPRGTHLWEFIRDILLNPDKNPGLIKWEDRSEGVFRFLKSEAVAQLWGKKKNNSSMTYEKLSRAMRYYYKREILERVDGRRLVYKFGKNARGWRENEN
# How it was run: as §1
# [7] = biological target: SPI1 (Homo sapiens, UniProt P17947 1-270); details: protein: recombinant; tags: N-terminal GST; dsDNA, one strand shown
# How it was run: as §1
# [8] = biological target: SPIB (Homo sapiens, UniProt Q01892 1-262); details: protein: recombinant; tags: N-terminal GST; dsDNA, one strand shown
# How it was run: as §1
# [9] = biological target: T6, ELK3 (Homo sapiens, UniProt P41970 1-407); details: protein: recombinant; tags: N-terminal GST; dsDNA, one strand shown
# T6 sequence: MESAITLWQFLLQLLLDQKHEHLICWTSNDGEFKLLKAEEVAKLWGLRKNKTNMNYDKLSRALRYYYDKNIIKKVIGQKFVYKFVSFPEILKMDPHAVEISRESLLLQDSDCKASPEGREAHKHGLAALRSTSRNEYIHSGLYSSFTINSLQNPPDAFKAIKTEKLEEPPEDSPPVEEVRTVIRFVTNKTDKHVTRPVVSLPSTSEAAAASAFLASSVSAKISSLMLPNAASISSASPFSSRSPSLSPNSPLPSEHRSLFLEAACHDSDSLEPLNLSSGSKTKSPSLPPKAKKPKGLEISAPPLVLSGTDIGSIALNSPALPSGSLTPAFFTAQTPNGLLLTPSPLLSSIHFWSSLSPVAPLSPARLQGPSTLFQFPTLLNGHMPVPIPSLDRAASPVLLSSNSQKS
# How it was run: as §1
# [10] = biological target: T7, FEV (Homo sapiens, UniProt Q99581 1-238); details: protein: recombinant; tags: N-terminal GST; dsDNA, one strand shown
# T7 sequence: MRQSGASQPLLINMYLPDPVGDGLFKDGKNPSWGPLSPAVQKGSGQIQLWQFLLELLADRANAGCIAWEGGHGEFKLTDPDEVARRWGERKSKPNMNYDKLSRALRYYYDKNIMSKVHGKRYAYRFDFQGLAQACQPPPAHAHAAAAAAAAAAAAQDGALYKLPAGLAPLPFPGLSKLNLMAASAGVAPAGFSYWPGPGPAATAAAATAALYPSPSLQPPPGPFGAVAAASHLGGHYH
# How it was run: as §1
# [11] = biological target: ETV5 (Homo sapiens, UniProt P41161 1-510); details: protein: recombinant; tags: N-terminal GST; dsDNA, one strand shown
# How it was run: as §1
# [12] = biological target: HSF1 (Homo sapiens, UniProt Q00613 1-529); details: protein: recombinant; tags: N-terminal GST; chain copies: 3; dsDNA, one strand shown
# How it was run: as §1
# [13] = biological target: T8, SPIC (Homo sapiens, UniProt Q8N5J4 1-248); details: protein: recombinant; tags: N-terminal GST; dsDNA, one strand shown
# T8 sequence: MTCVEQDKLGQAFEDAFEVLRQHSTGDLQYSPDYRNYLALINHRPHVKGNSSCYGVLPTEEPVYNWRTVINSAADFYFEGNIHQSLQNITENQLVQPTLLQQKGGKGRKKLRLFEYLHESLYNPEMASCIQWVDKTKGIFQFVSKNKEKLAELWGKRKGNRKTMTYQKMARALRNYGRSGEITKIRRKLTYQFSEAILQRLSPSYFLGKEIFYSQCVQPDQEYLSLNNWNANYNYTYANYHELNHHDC
# How it was run: as §1
# [14] = biological target: ELF4 (Homo sapiens, UniProt Q99607 1-663); details: protein: recombinant; tags: N-terminal GST; dsDNA, one strand shown
# How it was run: as §1
# [15] = biological target: T9, ELK4 (Homo sapiens, UniProt P28324-2 1-405); details: protein: recombinant; tags: N-terminal GST; dsDNA, one strand shown
# T9 sequence: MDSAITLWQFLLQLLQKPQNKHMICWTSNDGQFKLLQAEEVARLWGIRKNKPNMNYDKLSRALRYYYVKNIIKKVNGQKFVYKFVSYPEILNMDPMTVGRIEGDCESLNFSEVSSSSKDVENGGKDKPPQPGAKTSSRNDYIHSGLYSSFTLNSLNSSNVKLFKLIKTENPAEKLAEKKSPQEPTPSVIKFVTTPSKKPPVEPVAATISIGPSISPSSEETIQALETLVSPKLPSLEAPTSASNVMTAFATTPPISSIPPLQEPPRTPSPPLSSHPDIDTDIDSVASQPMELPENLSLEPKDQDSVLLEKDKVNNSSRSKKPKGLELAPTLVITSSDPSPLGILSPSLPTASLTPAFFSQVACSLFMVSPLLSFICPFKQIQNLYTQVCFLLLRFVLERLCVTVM
# How it was run: as §1
# [16] = biological target: T10, ETV2 (Homo sapiens, UniProt O00321 1-342); details: protein: recombinant; tags: N-terminal GST; dsDNA, one strand shown
# T10 sequence: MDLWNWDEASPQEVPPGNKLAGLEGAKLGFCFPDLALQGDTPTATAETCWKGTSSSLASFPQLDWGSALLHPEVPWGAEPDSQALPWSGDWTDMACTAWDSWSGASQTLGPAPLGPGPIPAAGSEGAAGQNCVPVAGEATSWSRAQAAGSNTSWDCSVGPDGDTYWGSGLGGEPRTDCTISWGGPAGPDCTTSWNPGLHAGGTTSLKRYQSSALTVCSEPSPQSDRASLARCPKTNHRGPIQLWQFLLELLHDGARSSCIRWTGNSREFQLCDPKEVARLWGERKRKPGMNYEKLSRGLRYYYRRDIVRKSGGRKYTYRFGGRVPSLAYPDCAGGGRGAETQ
# How it was run: as §1
# [17] = biological target: T11, ELF3 (Homo sapiens, UniProt P78545 1-371); details: protein: recombinant; tags: N-terminal GST; dsDNA, one strand shown
# T11 sequence: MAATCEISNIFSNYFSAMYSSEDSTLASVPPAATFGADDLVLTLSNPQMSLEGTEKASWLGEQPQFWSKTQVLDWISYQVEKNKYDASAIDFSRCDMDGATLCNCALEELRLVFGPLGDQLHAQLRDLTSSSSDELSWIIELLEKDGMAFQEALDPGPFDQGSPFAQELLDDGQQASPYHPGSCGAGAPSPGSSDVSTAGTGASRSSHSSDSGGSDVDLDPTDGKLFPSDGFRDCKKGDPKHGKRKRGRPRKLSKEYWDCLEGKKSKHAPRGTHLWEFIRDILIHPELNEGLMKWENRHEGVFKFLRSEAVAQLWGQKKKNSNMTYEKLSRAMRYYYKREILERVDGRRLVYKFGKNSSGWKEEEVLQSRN
# How it was run: as §1
# [18] = biological target: CRX (Homo sapiens, UniProt O43186 1-299); details: protein: recombinant; tags: N-terminal GST; dsDNA, one strand shown
# How it was run: as §1
# [19] = biological target: ETV1 (Homo sapiens, UniProt P50549 1-477); details: protein: recombinant; tags: N-terminal GST; dsDNA, one strand shown
# How it was run: as §1
# ELF4, sequence (Q99607 whole entry): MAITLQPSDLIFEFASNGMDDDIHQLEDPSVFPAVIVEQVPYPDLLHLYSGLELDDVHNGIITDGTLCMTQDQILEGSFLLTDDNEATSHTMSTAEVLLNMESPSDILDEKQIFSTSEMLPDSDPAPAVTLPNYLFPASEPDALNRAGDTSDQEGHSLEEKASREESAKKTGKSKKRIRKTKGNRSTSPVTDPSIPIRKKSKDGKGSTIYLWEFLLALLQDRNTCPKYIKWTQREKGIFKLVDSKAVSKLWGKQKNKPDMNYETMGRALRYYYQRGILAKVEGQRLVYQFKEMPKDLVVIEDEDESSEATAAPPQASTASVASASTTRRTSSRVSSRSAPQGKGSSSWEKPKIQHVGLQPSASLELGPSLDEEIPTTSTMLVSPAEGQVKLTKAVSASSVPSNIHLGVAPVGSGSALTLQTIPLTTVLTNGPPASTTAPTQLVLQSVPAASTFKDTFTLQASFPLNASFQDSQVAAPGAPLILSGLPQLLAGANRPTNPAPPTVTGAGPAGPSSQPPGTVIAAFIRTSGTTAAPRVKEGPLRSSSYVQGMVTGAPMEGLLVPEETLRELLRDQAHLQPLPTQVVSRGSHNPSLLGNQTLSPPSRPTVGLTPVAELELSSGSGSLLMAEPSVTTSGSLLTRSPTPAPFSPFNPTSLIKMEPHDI
# HSF1, sequence (Q00613 whole entry): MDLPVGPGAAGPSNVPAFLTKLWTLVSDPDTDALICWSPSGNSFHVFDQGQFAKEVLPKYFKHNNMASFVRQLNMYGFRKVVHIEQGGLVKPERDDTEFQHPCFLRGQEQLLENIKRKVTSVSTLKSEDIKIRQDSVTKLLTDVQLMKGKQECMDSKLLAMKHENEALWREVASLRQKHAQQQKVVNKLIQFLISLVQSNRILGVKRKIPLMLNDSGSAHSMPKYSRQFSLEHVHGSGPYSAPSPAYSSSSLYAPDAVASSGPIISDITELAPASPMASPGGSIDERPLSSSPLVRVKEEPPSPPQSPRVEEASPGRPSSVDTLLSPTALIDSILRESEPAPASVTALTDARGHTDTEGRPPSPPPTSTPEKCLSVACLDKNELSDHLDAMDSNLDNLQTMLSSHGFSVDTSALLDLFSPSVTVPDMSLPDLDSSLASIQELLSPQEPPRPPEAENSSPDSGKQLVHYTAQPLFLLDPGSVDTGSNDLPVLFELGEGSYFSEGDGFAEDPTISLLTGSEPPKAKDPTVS
# SPIB, sequence (Q01892 whole entry): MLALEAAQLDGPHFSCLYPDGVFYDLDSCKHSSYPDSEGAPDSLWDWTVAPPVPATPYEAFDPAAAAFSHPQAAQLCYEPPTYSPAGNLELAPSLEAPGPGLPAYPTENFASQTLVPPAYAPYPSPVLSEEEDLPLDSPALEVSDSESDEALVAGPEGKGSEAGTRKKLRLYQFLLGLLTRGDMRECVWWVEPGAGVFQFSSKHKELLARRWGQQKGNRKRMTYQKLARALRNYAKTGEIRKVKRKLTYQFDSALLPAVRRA
# CRX, sequence (O43186 whole entry): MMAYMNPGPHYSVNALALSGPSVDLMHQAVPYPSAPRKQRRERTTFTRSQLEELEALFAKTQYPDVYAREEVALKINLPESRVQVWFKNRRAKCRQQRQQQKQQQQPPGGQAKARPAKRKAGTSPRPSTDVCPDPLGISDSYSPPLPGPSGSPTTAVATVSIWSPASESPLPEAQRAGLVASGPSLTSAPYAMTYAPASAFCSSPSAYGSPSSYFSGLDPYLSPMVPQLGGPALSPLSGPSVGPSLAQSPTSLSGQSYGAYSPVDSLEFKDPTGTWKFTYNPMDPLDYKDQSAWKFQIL
# ETV5, sequence (P41161 whole entry): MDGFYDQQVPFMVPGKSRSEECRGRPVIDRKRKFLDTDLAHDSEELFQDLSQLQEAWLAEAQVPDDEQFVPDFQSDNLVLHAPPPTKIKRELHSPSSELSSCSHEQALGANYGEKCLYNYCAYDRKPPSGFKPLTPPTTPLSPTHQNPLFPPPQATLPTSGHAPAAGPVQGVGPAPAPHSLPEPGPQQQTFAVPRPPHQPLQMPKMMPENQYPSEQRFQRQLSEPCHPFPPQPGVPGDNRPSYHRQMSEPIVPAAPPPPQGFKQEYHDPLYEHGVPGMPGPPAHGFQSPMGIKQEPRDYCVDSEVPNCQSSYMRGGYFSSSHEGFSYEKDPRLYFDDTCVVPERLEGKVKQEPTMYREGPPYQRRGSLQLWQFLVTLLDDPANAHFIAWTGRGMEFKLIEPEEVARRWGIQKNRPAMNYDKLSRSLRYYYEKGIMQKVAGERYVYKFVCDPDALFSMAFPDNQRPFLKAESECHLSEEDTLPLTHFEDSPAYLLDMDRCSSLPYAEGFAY
# ETV1, sequence (P50549 whole entry): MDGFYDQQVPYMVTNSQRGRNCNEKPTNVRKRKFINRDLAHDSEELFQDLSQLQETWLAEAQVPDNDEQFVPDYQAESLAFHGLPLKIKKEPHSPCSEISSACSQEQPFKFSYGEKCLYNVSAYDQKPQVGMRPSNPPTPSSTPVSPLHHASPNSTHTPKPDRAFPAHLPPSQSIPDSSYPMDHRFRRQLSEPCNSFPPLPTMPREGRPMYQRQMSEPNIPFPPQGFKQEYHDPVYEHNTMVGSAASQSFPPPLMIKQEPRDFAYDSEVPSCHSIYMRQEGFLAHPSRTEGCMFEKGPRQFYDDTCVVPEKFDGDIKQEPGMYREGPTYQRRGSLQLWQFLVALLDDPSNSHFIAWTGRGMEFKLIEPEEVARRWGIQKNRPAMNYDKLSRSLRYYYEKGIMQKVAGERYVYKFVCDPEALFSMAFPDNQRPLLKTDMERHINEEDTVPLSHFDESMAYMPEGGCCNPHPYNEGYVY
# ELF1, sequence (P32519 whole entry): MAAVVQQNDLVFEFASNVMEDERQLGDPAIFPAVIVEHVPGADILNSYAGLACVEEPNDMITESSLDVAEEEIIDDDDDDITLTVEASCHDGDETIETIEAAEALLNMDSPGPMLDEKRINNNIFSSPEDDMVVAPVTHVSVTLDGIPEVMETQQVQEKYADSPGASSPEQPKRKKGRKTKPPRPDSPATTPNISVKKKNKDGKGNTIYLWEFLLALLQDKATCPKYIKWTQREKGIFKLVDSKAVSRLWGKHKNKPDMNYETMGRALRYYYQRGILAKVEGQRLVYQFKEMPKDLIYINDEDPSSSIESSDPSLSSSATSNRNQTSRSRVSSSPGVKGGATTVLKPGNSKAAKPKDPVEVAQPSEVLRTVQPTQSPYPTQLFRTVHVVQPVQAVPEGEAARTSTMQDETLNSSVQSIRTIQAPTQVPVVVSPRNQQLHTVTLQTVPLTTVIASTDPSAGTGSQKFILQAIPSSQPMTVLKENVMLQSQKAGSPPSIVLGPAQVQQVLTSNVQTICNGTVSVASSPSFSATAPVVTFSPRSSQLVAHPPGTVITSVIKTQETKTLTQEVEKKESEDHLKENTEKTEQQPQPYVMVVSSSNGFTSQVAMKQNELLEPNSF
sequence,measurement,setting,value
TTACCC,binding signal,[1],"1.3 fold enrichment (6-mer frequency, TF over GST control)"
same,binding signal,[2],"1.44 fold enrichment (6-mer frequency, TF over GST control)"
same,binding signal,[3],"1.3 fold enrichment (6-mer frequency, TF over GST control)"
same,binding signal,[4],"1.34 fold enrichment (6-mer frequency, TF over GST control)"
same,binding signal,[5],"1.38 fold enrichment (6-mer frequency, TF over GST control)"
same,binding signal,[6],"1.43 fold enrichment (6-mer frequency, TF over GST control)"
same,binding signal,[7],"1.35 fold enrichment (6-mer frequency, TF over GST control)"
same,binding signal,[8],"1.45 fold enrichment (6-mer frequency, TF over GST control)"
same,binding signal,[9],"1.39 fold enrichment (6-mer frequency, TF over GST control)"
same,binding signal,[10],"1.36 fold enrichment (6-mer frequency, TF over GST control)"
same,binding signal,[11],"1.36 fold enrichment (6-mer frequency, TF over GST control)"
same,binding signal,[12],"1.43 fold enrichment (6-mer frequency, TF over GST control)"
same,binding signal,[13],"1.4 fold enrichment (6-mer frequency, TF over GST control)"
same,binding signal,[14],"1.48 fold enrichment (6-mer frequency, TF over GST control)"
same,binding signal,[15],"1.38 fold enrichment (6-mer frequency, TF over GST control)"
same,binding signal,[16],"1.56 fold enrichment (6-mer frequency, TF over GST control)"
same,binding signal,[17],"1.14 fold enrichment (6-mer frequency, TF over GST control)"
same,binding signal,[18],"1.95 fold enrichment (6-mer frequency, TF over GST control)"
same,binding signal,[19],"1.35 fold enrichment (6-mer frequency, TF over GST control)"
